Most compounds without a hit are left out; they make up all but 9.3% or so of the library.
Sm TGR block = qHTS Assay for the Inhibitors of Schistosoma Mansoni Peroxiredoxins. Schistosoma mansoni thioredoxin glutathione reductase (TGR), Q962Y6. purified TGR, DTNB reduction, TNB absorbance 405 nm. Potency, µM (highest dose often 114 µM), most hits filed as inhibitors. actives 3% (n = 360,000). AID 485364, 2010; also: nearly all actives have a fitted effect of over 60% in size
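Kinetic colorimetric format: TGR-catalysed, NADPH-driven DTNB reduction monitored via TNB absorbance. Enzyme dispensed at 20 nM; compound exposure 15 min at room temperature before reaction start.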
HCV inh = qHTS Assay for Inhibitors of Hepatitis C Virus (HCV) | AID 651820, 2012 | Huh7.5.1 HCVcc-Cre infection, luciferase reporter, 44 h | actives 3.4% (n = 340,000) | Potency, µM (highest dose often 41.8 µM), usual class: inhibitors
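A cell-based infection assay in which seeded cells (1,000 per well) receive test compound after 4 h, are inoculated with HCVcc-Cre at approximately 0.5 moi, and are incubated 44 h before luminescence detection.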
Vaccinia mCherry = qHTS for Stage-Specific Inhibitors of Vaccinia Orthopoxvirus: mCherry Reporter Primary qHTS | actives 0.63% (n = 310,000) | AID 720579, 2013 | Potency, µM (top dose mostly 36.5 µM), hits mostly inhibitors | Vaccinia virus mCherry reporter infection, fluorescence; calls by dose curve; tested in A549 cells; also: nearly all actives have a fitted effect of over 35% in size
Vaccinia Venus = qHTS for Stage-Specific Inhibitors of Vaccinia Orthopoxvirus: Venus Reporter Primary qHTS | Potency, µM (highest dose often 36.5 µM), actives largely listed as inhibitors | actives 0.46% (n = 330,000) | Vaccinia virus Venus reporter expression, fluorescence | AID 720580, 2013; calls by dose curve; tested in A549 cells; also: nearly all actives have a fitted effect of over 30% in size
HCMV antiviral = qHTS Assay for inhibitors of the human cytomegalovirus (HCMV); activity change, negative = inhibition, % at 57.5 µM; actives 4.5% (n = 410,000); HFF cells, HCMV-luciferase reporter, 72 h; active compounds read low; in the data active = activity change below about -60%; inconclusive = no clear call, values can overlap the other calls; inactive = above about -39%
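Screen run at 2 compound doses on HFFs infected with reporter HCMV, MOI 1 PFU/cell. Luciferase activity from cell lysates at 72 h post infection gave inhibition relative to buffer-only and Salinomycin wells.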
FMDV inh = High Throughput Screening for Foot and Mouth Disease Virus Antivirals; FMDV antiviral cell-based qHTS; Potency, µM (doses to about 57.9 µM), hits mostly inhibitors; actives 1.2% (n = 410,000); AID 1159524, 2015; calls by dose curve; tested in HEK293T cells; also: read-out not given here; nearly all actives have a fitted effect of over 45% in size
Hits are given with their value; n = inactive; u = inconclusive; x = no result shown; [ ] = dose if it differs, or a comment. Unless noted, calls follow the shape of the dose curve; as a rule, active = well fitted curve in the direction sought with a large enough effect; inconclusive = small, poorly fitted or top-dose-only effect, or another doubt; inactive = no such curve, though single readings can be large; an effect the other way counts as inactive or inconclusive.

SMILES | Sm TGR block | HCV inh | Vaccinia mCherry | Vaccinia Venus | HCMV antiviral | FMDV inh
CCN(CC)C(=O)c1cccc(-c2csc(C(O)c3cccc(Cl)c3)n2)c1 (centres undefined) | x | x | n | n | u | 28µM
COc1ccc(S(=O)(=O)Nc2nc3ccccc3s2)cc1 | n | n | n | n | n | n
CCCCCCn1c(CN2CCCCC2C)nc2c1c(=O)n(C)c(=O)n2C (centres undefined) | n | 25µM | u | n | n | x
Cn1c(=O)c2sc3c(c2n(CC(=O)Nc2ccccc2)c1=O)COC(C)(C)C3 | n | n | n | n | n | n
CN(Cc1ccccc1)C(=O)CCn1c(=O)c2cccn2c2cccnc21 | n | n | x | x | n | n
O=C1CSC2(N1)C1CC3CC(C1)CC2C3 (centres undefined) | n | n | n | n | n | n
COc1cccc(NC(=O)c2ccc3c(c2)CCN3S(C)(=O)=O)c1 | n | u | n | n | n | n
CCN(CC)P(=O)(Nc1ccccc1Br)c1ccc(N(C)C)cc1NC(=O)c1ccco1 (centres undefined) | n | u | n | n | -60.5 | u
CCc1nnc(NC(=O)CSc2nnc(-c3ccccc3NC(=O)c3ccccc3)o2)s1 | n | 11.2µM | n | n | n | x
COc1ccc(CC(=S)N2CCOCC2)cc1OC | n | n | n | n | n | n
COc1ccc(CCNC(=O)c2ccc(Cn3c(=O)c4ccccc4n(Cc4cc(C)ccc4C)c3=O)cc2)cc1OC | n | x | n | n | n | n
CCOc1ccc(S(=O)(=O)Nc2cc(Cl)ccc2O)cc1 | n | n | x | n | u | n
CC#CCN1c2ccccc2[C@]23C[C@@H](C(=O)OC)N(C(=O)C4CCC4)C2=NC(C(=O)OC)=C(C(=O)OC)[C@H]13 | n | n[8.37 µM] | n | n | -74.8 | n
Cc1ccc(NC(=O)COC(=O)c2cccc3c(=O)c(C)c(-c4ccccc4)oc23)cc1 | n | u | n | n | n | n
CCOc1c2c(c(-c3ccc4c(c3)OCO4)c3cc(OC)c(OC)cc13)C(=O)OC2 | x | x | u | 3.98µM | x | x
Cc1ccc(NC(=O)c2cc(S(=O)(=O)NCCC3=CCCCC3)ccc2F)cc1F | n | 4.47µM | u | u | -70.5 | u
CCOc1ccccc1CN1CCC(N2CCC(C(=O)NC3CC3)CC2)CC1 | n | n | n | n | n | n
O=C(N[C@@H]1CC[C@@H](CCn2cc(-c3ccccc3)nn2)O[C@@H]1CO)c1cnccn1 | x | x | n | n | -70.4 | n
CCOC(=O)c1ccc(N2C(=O)c3n[nH]c(-c4ccco4)c3C2c2ccc(O)c(OCC)c2)cc1 (centres undefined) | n | x | n | n | -104.6 | u
COc1ccccc1N(C)S(=O)(=O)c1ccc(C(=O)Nc2ccncc2)cc1 | n | u | n | n | u | 32µM
Cc1ccc(C(=O)O)cc1N1C(=O)c2cccc3c([N+](=O)[O-])ccc(c23)C1=O | 14.1µM | u | x | x | -99.8 | u
COc1ccc(NC(=O)CSc2nc(-c3ccco3)nc3cc(=O)[nH]n23)cc1Cl | u | n | x | x | n | n
Cc1cc(C)n(CC(=O)NNC(=O)c2ccc(S(C)(=O)=O)cc2)n1 | x | n | n | n | n | n
O=C(CNC(=S)N(Cc1ccc(F)cc1)C1CCCCC1)NCC1CCCO1 (centres undefined) | n | n | n | n | n | n
COCCNC(=O)c1cc2oc3ccccc3c2n1C | n | 12.6µM | x | x | n | n
NNc1ncnc2scc(-c3ccc(Cl)cc3)c12 | n | u | u | n | -99 | u
Cc1ccc(C(=O)NCC(=O)OCc2nnc(-c3ccc([N+](=O)[O-])cc3)o2)s1 | n | n | n | n | n | n
CCCCNC(=O)c1cccc2c(=O)c(C)c(-c3ccccc3)oc12 | n | u | n | n | -67.8 | n
Cc1csc(CNc2ncnc3ccc(-c4ccco4)cc23)c1 | n | x | x | x | x | x
CC(=O)N1c2ccc(S(=O)(=O)NCC3CCC(C(=O)Nc4ccc(C)cc4)CC3)cc2CC1C (centres undefined) | n | x | n | n | n | u

Screening results: PubChem BioAssay, National Center for Advancing Translational Sciences (NCATS)
